This is a sample that favours compounds with a hit; in the whole collection about 9.3% have one here.
NPC1 promoter act: activators of NPC1 promoter | Huh7 NPC1 promoter luciferase reporter, 24 h | Potency, µM (highest dose often 9.22 µM), for inactives: top-dose activation, most hits filed as activators | actives 2.4% (n = 320,000) | AID 485313; further: % of control where 0% means no effect; nearly all actives have a fitted effect of over 60% in size
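Stably transfected Huh7 (NPC1 promoter→luciferase), 1500 cells/well in Opti-MEM + 10% FBS, 2 h settle, then compound 24 h at 37 °C. Luminescence after 10 min with Amplite reagent.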
Rab9 prom act: activates the Rab9 promoter. Potency, µM (titrated, usually from 9.22 µM), without a hit: at the top dose activation, negative = inhibition, hits mostly activators. Huh7 Rab9 promoter-luciferase reporter, luminescence, 24 h. actives 2.8% (n = 320,000); further: % of control where 0% means no effect; nearly all actives have a fitted effect of over 60% in size
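Promoter activation is measured as luciferase luminescence in Huh7 cells stably transfected with a Rab9 promoter–luciferase construct, following 24 h compound exposure at 37 °C and 10 min reagent incubation at ambient temperature.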
SMN2 splice up: enhancers of SMN2 splice variant expression; HEK293 SMN2-luciferase splicing reporter, luminescence, 30-36 h; Potency, µM (top dose mostly 46.1 µM), for the others: at the highest dose activity change, positive = activation, hits mostly activators; actives 2.8% (n = 210,000); AID 1458; further: % of control where 0% means no effect; nearly all actives have a fitted effect of over 55% in size
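HEK293 cells carry an SMN2 minigene-luciferase reporter in which exon 7 inclusion puts luciferase in frame. Cells were seeded at 2000 cells/well, attached for 10-12 hours, then exposed to compounds for 30-36 hours at 37C before ONE-Glo luminescence.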
ELG1 genotox: genotoxicity induction in ELG1-luciferase HEK293T cells. HEK293T ELG1-luciferase reporter, luminescence, 16 h. Potency, µM (doses to about 46 µM), inactives show at the top dose activity change, positive = activation, hits mostly activators. actives 1.3% (n = 330,000). AID 504466; further: % of control where 0% means no effect; nearly all actives have a fitted effect of over 60% in size
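16 hr compound incubation (37 °C, 5% CO2) of HEK293T cells carrying luciferase-tagged ELG1; luciferase then measured by ONE-Glo luminescence after 30 min at RT.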
ELG1 repair inh: inhibitors of ELG1-dependent DNA repair in HEK293T cells. HEK293T ELG1-luciferase reporter, luminescence, 16 h; DNA damage induced by 5-fluorouridine. Potency, µM (titrated, usually from 46.1 µM), without a hit: at the top dose activity change, negative = inhibition, actives largely listed as inhibitors. actives 2.3% (n = 330,000). AID 504467; further: on the % scale 0 is the no-effect control and ±100 the full control effect; nearly all actives have a fitted effect of over 55% in size
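Step one: seed 2,000 cells per well. Step two: pin-transfer compound or DMSO alongside 5-fluorouridine. Step three: incubate 16 hr, 37 °C, 5% CO2. Step four: add ONE-Glo, wait 30 min, read luminescence.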
FLuc counter: counter-screen for miR-21 project: firefly luciferase inhibitors or activators | purified FLuc, Km substrates, luminescence inhibition | Potency, µM (series often up to 57.5 µM), inactives show top-dose activity change, negative = inhibition, most hits filed as inhibitors | actives 6.9% (n = 360,000) | AID 588342;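 further: plate controls were vehicle for no effect and reference inhibitor for full effect; nearly all actives have a fitted effect of over 55% in size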
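Biochemical qHTS of compounds, final roughly 60 µM downward over six points, against 10 nM purified firefly luciferase using Km concentrations of substrates (10 uM D-luciferin, 10 uM ATP) in Tris acetate pH 7.5 buffer; luminescence output.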
Numbers without * were called inactive; u = inconclusive; x = no result given. The call rests on the fitted dose curve; in most records, active means well fitted curve in the direction sought with a large enough effect; inconclusive means small, poorly fitted or top-dose-only effect, or another doubt; inactive means no such curve, though single readings can be large; an effect the other way counts as inactive or inconclusive. Potency means the concentration at half of the fitted maximal effect.

SMILES	NPC1 promoter act	Rab9 prom act	SMN2 splice up	ELG1 genotox	ELG1 repair inh	FLuc counter
COC(=O)c1ccc(NC(=O)CN(c2ccc(OC)cc2)S(C)(=O)=O)cc1	u	2.5µM*	u	u	u	15µM*
CN(C)S(=O)(=O)c1ccc(C(=O)Nc2cc3c(cc2C(=O)O)OCCCO3)cc1	15%	6%	x	7%	4%	15µM*
C=CCSc1nnc(-c2nnc(SCC=C)n2CC)n1CC	0%	6%	-4%	2%	-11%	-1%
O=C(NC(=S)/C(=C1\CCCCCN1)[N+](=O)[O-])c1ccccc1	x	x	x	0.23µM*	u	x
Cc1cccc(-c2noc(CSc3ccccc3)n2)c1	2.5µM*	3.5µM*	u	u	u	9.5µM*
Cc1cccc(C(=O)NCC(=O)OCC(=O)c2ccc(C)s2)c1	x	x	x	3%	18%	x
CC(=O)Nc1ccc(C2=NN(c3ccccc3)C(c3ccccc3)C2)cc1 (configuration not stated)	15%	9%	x	11%	u	-13%
Cn1c(=O)c([N+](=O)[O-])c(NCCCn2ccnc2)c2ccccc21	-1%	-5%	x	1%	0%	0%
O=C(NC(=S)Nc1ccc(N2CCCCC2)cc1)c1ccc2c(c1)OCCO2	-5%	-11%	-43%	u	u	u
Cc1ccc(Nc2nc3nonc3[nH]c2=O)cc1C	18%	26%	13%	7%	u	12µM*
COc1cccc(OC)c1C(=O)Nc1cccc(-c2cn3ccsc3n2)c1	x	x	x	x	x	24µM*
COc1ccc(OCC(=O)NC(=O)c2ccccc2)c([N+](=O)[O-])c1	-6%	-3%	x	1%	28%	1%
Cc1ccc(NC(=O)Cn2c(=O)n(Cc3ccc4c(c3)OCO4)c(=O)c3ccc(C(=O)NC4CCCCC4)cc32)c(C)c1	x	x	9%	x	x	-1%
Cc1ccc(NC(=O)Cn2sc3nc(C)cc(C)c3c2=O)c(Cl)c1	3%	-4%	x	1%	u	11µM*
CNC(=O)c1ccccc1NC(=O)c1ccco1	-3%	10%	-7%	5%	16%	4%
Cc1cc(NC(=O)COC(=O)c2ccccc2NCCO)no1	x	x	x	9%	u	x
S=C(NCCc1ccccc1)NC1CCCCCC1	2.5µM*	3.2µM*	13µM*	8.2µM*	u	11µM*
COc1ccc(C(=O)C(C)OC(=O)CNC(=O)C2CCCCC2)cc1 (configuration not stated)	x	x	x	1%	21%	x
O=C(NC1CCCCC1)c1cccc(S(=O)(=O)N2CCCCC2)c1	-3%	2%	x	x	u	-1%
Cc1cc2ncn(S(=O)(=O)c3ccc(S(=O)(=O)N4CCOCC4)cc3)c2cc1C	0%	3%	-23%	0%	-4%	0%
C=CCn1c(N2CCN(c3ccc(OC)cc3)CC2)nc2c1c(=O)n(C)c(=O)n2C	5%	-3%	-54%	-10%	16µM*	-4%
NC(=O)c1ccccc1NS(=O)(=O)c1cccs1	-1%	-2%	x	-1%	0%	4%
CC(C)(C)C1CCc2c(sc3nc(SCC(=O)O)nc(N)c23)C1 (configuration not stated)	18%	11%	x	u	u	2.4µM*
O=C(COC(=O)c1cc(-c2ccncc2)nc2ccccc12)Nc1ccc2c(c1)OCO2	-5%	-5%	10%	1%	6%	2%
Cn1c(=O)n(Cc2ccccc2)c(=O)c2c1nc(NCC1CCCO1)n2Cc1ccccc1 (configuration not stated)	-2%	-1%	-77%	-10%	21µM*	1%
CCOc1ccc(NC(=S)N(CCN2CCOCC2)Cc2cc3cc4c(cc3[nH]c2=O)OCO4)cc1	1%	0%	x	1%	21µM*	-2%
C=CCn1c(NC(=O)c2ccccc2)nc2ccccc21	u	u	x	13%	u	24µM*
